Screening results from PubChem.
HCV inhibitor: qHTS Assay for Inhibitors of Hepatitis C Virus (HCV) | hit rate 3.4% among 340,000 | Huh7.5.1 HCVcc-Cre infection, luciferase reporter, 44 h | Potency, µM (doses to about 41.8 µM), inactives show top-dose activity change, negative = inhibition, hits mostly inhibitors; also: potency is read from the fitted curve at half-maximal effect; % is scaled to controls: 0 for no effect and ±100 for the full control effect
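Infectious HCV cell culture screen: compound-treated cells (1,000/well, pre-plated 4 h) are infected with HCVcc-Cre at roughly 0.5 moi and grown 44 h. Infection is quantified by luciferase signal after 15 min substrate incubation at room temperature.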
Cycloheximide cs: Cycloheximide Counterscreen for Small Molecule Inhibitors of Shiga Toxin | hit rate 12% among 300,000 | cell reporter, cycloheximide protein synthesis inhibition counterscreen | AID 2314, 2010 | max response, %; in the data active = max response mostly above about 13%, no sharp cut-off; inactive = mostly below about 14%; also: read at 38.3 µM for the half of the compounds with a filed dose; 0% is about no effect
HCMV inh: qHTS Assay for inhibitors of the human cytomegalovirus (HCMV); HFF cells, HCMV-luciferase reporter, 72 h; active compounds read low; activity change, negative = inhibition, % at 57.5 µM; hit rate 4.5% among 410,000; AID 1259415, 2018; in the data active = activity change below about -60%; inconclusive = no clear call, values can overlap the other calls; inactive = above about -39%; also: % is scaled to controls: 0 for no effect and ±100 for the full control effect
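HFF cells seeded 16 h at 37C, treated with compounds, infected with luciferase-reporter HCMV at MOI 1 PFU/cell; luciferase read at 72 h post infection, normalized to buffer-only and Salinomycin controls.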
Shiga toxin inh: A qHTS for Small Molecule Inhibitors of Shiga Toxin | hit rate 9.2% among 290,000 | Vero cells, Shiga toxin protein synthesis inhibition reporter | inhibition, % at 38.7 µM; in the data active = inhibition mostly above about 28%, no sharp cut-off; inactive = mostly below about 43%; also: 0% is about no effect
Pf growth 96h: Primary qHTS for delayed death inhibitors of the malarial parasite plastid, 96 hour incubation. AID 504834, 2011. P. falciparum luciferase reporter growth, 96 h. hit rate 6.9% among 320,000. Potency, µM (titrated, usually from 28.7 µM), without a hit: at the highest dose activity change, negative = inhibition, actives largely listed as inhibitors; also: potency is read from the fitted curve at half-maximal effect; % is scaled to controls: 0 for no effect and ±100 for the full control effect
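96 h incubation, 37 C, 5% CO2, of luciferase-reporter P. falciparum-infected RBCs (2% hematocrit, 0.05% parasitemia final) with test compounds; endpoint luminescence.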
Pf growth 48h: Primary qHTS for delayed death inhibitors of the malarial parasite plastid, 48 hour incubation; hit rate 5.9% among 310,000; P. falciparum luciferase growth in erythrocytes, 48 h; Potency, µM (top dose mostly 28.7 µM), for the others: at the highest dose activity change, negative = inhibition, actives largely listed as inhibitors; also: potency is read from the fitted curve at half-maximal effect; % is scaled to controls: 0 for no effect and ±100 for the full control effect
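Luciferase-expressing parasites in RBCs, 2% Hct / 0.1% parasitemia final; RPMI 1640 + 0.5% Albumax; 37 C, 5% CO2, one generation; luminescence read-out, lower signal = inhibition.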
An asterisk follows results filed as active; [ ] = dose if it differs, or a comment. Hits are enriched below; roughly 21% of the tested compounds scored in any of these assays. Unless noted, calls follow the shape of the dose curve; as a rule, active = well fitted inhibition curve with a large enough effect; inconclusive = small, poorly fitted or top-dose-only effect, or another doubt; inactive = no such curve, though single readings can be large or run the other way.

O=C(CCCN1C(=O)/C(=C/c2cccs2)SC1=S)NNC(=O)c1ccccc1O was read as HCV inhibitor inconclusive, Cycloheximide cs -1, HCMV inh inconclusive, Shiga toxin inh -10, Pf growth 96h 3.3µM* and Pf growth 48h 9%.
For COc1cc(S(=O)(=O)NCC2(N3CCCCC3)CCCCC2)ccc1NC(C)=O the results were HCV inhibitor 26%, HCMV inh -98*, Pf growth 96h 66% and Pf growth 48h 48%.
`CCC1=C(OC(=O)N(CC)CC)N2C(=O)OC(=NCCOC)[C@]2(Cc2ccccc2)[C@H]2C1=CC[C@H]1C(=O)N(C)C(=O)[C@H]12` gave HCV inhibitor 11%, Cycloheximide cs -2, HCMV inh 1, Shiga toxin inh -21, Pf growth 96h inconclusive and Pf growth 48h 10µM*.
`O=C(CSc1nnc(-c2ccccc2)o1)Nc1ccccc1F` gave HCV inhibitor 17%, Cycloheximide cs 23*, HCMV inh inconclusive, Shiga toxin inh 6 and Pf growth 96h 17%.
Screening Cn1cccc1CC(=O)N/N=C/c1ccc(C(C)(C)C)cc1 returned HCV inhibitor -22%, Cycloheximide cs 22*, HCMV inh 96, Shiga toxin inh 54*, Pf growth 96h -6% and Pf growth 48h -6%.
`COc1cc(-c2nc3ccc(C)cn3c2Nc2ccc(Cl)cc2)ccc1O` gave HCMV inh 60.
Screening CCOC(=O)c1cc2c(=O)[nH]ccc2nc1C(F)(F)F returned HCV inhibitor 9%, Cycloheximide cs -1, HCMV inh -10, Shiga toxin inh -5, Pf growth 96h 6.6µM* and Pf growth 48h inconclusive.
Screening COc1ccc(C(=O)OCC(=O)N(C)C2CCS(=O)(=O)C2)cc1S(=O)(=O)N1CCCc2ccccc21 (stereo not drawn) returned HCV inhibitor -9%, Cycloheximide cs 20*, HCMV inh 27, Shiga toxin inh 41, Pf growth 96h 32% and Pf growth 48h 36%.
CCCCNc1c2c3c(cccc3n(C)c1=O)C(=O)c1ccccc1-2 was read as HCV inhibitor inconclusive, Cycloheximide cs -4, Shiga toxin inh -8, Pf growth 96h inconclusive and Pf growth 48h inconclusive.
Screening COc1ccc(C2N(c3cc(C)on3)C(=O)C3CCCN32)cc1 (stereo not drawn) returned HCV inhibitor -5%, Cycloheximide cs -6, HCMV inh 4, Shiga toxin inh -9, Pf growth 96h 3.3µM* and Pf growth 48h -32%[1.15 µM].
`COc1ccc(C(=O)N2CCN(Cc3ccc4c(c3)OCO4)CC2)cc1OC` gave HCV inhibitor inconclusive, Cycloheximide cs 1, HCMV inh inconclusive, Shiga toxin inh 7, Pf growth 96h 9.3µM* and Pf growth 48h -4%.
Screening C=CCOC(=O)/C(=C/c1cccc2ccccc12)NC(=O)c1ccccc1 returned HCV inhibitor inconclusive, Cycloheximide cs 66*, HCMV inh 71, Shiga toxin inh 92*, Pf growth 96h inconclusive and Pf growth 48h -20%.
CCn1c(=O)c(C(=O)NCc2ccc(OC)cc2)c(O)c2ccccc21 was read as HCV inhibitor 3%, Cycloheximide cs -2, HCMV inh 3, Shiga toxin inh -9, Pf growth 96h 21% and Pf growth 48h -9%.
Screening Cc1ccc(S(=O)(=O)C(CNC(=O)C(=O)NCCc2ccc(Cl)cc2)c2cccs2)cc1 (stereo not drawn) returned HCMV inh -22.
Screening Cc1ccc(CNCCCSc2ncccn2)cc1 returned HCV inhibitor 2%, Cycloheximide cs 4, HCMV inh 1, Shiga toxin inh -2, Pf growth 96h inconclusive and Pf growth 48h -38%.
COc1ccc(CCNC(=O)c2cnc3n(c2=O)CCS3)cc1OC was read as HCV inhibitor 6%, Cycloheximide cs 2, HCMV inh 20, Shiga toxin inh -3, Pf growth 96h 3% and Pf growth 48h -18%.
COc1ccc([N+](=O)[O-])cc1NC(=O)C(C)OC(=O)c1ccccn1 (stereo not drawn) was read as HCV inhibitor -2%, Cycloheximide cs -1, HCMV inh -21, Shiga toxin inh 9, Pf growth 96h 6% and Pf growth 48h 13%.
For COc1ccc(C(=O)NC2CCCc3c2cnn3-c2ccc(C)c(C)c2)c(OC)c1OC (stereo not drawn) the results were HCV inhibitor inconclusive, Cycloheximide cs -1, HCMV inh -32, Shiga toxin inh 8, Pf growth 96h inconclusive and Pf growth 48h -5%.
